Source: PubChem
Compounds with a hit are over-represented: about 1.3% of the library has one in this group of screens.
EPAC1 ag: agonists of human EPAC1 | O95398 | EPAC1 agonist qHTS, biochemical assay; response scale: 100% = response to 6.5 mM cAMP | Potency, µM (highest dose often 154 µM), inactives show at the top dose activation, most hits filed as activators | 360,000 compounds, 0.073% hits | AID 720707; note: nearly all actives have a fitted effect of over 60% in size
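Multi-concentration qHTS readout: loss of Rap1B-bound BODIPY-GDP fluorescence driven by 100 nM EPAC1 with excess GDP (50 uM), monitored kinetically at room temperature; agonist response expressed relative to 6.5 mM cAMP.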
12-LOX inh: inhibitors of human 12S-lipoxygenase ALOX12. P18054. purified 12hLO, xylenol orange hydroperoxide absorbance. Potency, µM (top dose mostly 108 µM), for the others: at the top dose activity change, negative = inhibition, usual class: inhibitors. 580,000 compounds, 1.1% hits; note: % is set by controls: 0 for no effect and ±100 for the full control effect
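Purified human 12hLO at 150 nM in 25 mM Hepes, 0.01% Triton X-100, pH 7.0, preincubated 15 min at room temperature with compound. Reaction started with 40 uM arachidonic acid, 30 min at room temperature. Hydroperoxide measured by Fe-xylenol orange, 573/405 nm absorbance ratio.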
EPAC1 antagonist: EPAC1 (human) antagonism; O95398; EPAC1 GEF assay, Rap1b-BODIPY-GDP exchange fluorescence; Potency, µM (titrated, usually from 115 µM), without a hit: at the top dose activity change, negative = inhibition, usual class: inhibitors; 360,000 compounds, 0.14% hits; AID 720709;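 note: plate controls were vehicle for no effect and positive control for full effect; nearly all actives have a fitted effect of over 50% in size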
EPAC2 antagonist: blocks human EPAC2 exchange factor; EPAC2 GEF exchange of Rap1B-BODIPY-GDP, fluorescence; Potency, µM (series often up to 114 µM), for inactives: at the highest dose activity, negative = inhibition, hits mostly inhibitors; 360,000 compounds, 0.18% hits; AID 720708; note: % is set by controls: 0 for no effect and ±100 for the full control effect; nearly all actives have a fitted effect of over 45% in size
Target sequence (Q8WZA2 whole entry, looked up): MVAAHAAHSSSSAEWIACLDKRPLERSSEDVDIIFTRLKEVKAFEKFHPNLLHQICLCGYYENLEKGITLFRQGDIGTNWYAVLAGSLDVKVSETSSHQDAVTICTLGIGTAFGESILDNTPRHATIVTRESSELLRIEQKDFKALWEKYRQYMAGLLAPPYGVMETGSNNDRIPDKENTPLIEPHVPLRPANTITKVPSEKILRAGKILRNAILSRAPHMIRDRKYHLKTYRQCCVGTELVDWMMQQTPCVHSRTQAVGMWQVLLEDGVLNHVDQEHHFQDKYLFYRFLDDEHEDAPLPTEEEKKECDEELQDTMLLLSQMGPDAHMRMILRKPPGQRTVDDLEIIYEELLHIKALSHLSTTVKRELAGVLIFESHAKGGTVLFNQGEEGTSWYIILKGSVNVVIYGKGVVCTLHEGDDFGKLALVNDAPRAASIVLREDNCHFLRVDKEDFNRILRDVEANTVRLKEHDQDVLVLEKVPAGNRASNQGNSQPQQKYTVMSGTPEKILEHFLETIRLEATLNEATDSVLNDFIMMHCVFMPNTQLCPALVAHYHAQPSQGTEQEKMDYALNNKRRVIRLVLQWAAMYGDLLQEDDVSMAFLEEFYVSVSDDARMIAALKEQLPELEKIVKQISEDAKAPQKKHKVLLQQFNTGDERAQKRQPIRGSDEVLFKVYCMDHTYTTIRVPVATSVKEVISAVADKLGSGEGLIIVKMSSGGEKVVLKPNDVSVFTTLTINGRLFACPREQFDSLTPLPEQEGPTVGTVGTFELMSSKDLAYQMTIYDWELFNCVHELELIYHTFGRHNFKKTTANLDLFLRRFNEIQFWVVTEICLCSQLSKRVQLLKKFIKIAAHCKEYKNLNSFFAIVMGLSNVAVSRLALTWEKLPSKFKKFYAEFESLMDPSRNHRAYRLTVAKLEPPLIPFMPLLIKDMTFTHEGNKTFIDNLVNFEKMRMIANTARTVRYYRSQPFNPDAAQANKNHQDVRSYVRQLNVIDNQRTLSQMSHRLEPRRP
USP1-UAF1 inh: inhibitors of human USP1/UAF1 deubiquitinase | recombinant USP1/UAF1, Ub-Rhodamine cleavage fluorescence | Potency, µM (doses to about 57.1 µM), for the others: at the top dose activity change, negative = inhibition, most hits filed as inhibitors | 390,000 compounds, 0.23% hits; note: % is set by controls: 0 for no effect and ±100 for the full control effect; nearly all actives have a fitted effect of over 60% in size
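High-throughput fluorogenic screen: 1nM USP1/UAF1 complex, Ub-Rho substrate 150nM final, 50mM HEPES pH 7.8 with 0.5mM EDTA, 0.1 mg/ml BSA, 1mM TCEP and 0.01% Tween-20.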
EPAC2 ag: agonists of human EPAC2 (RAPGEF4) | Potency, µM (highest dose often 154 µM), inactives show at the top dose activation, actives largely listed as activators | 360,000 compounds, 0.079% hits | AID 720711 | EPAC2 activation, biochemical qHTS; response scale: 100% = 6.5 mM cAMP response; note: nearly all actives have a fitted effect of over 50% in size
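Setup: EPAC2 100 nM, labeled Rap1B complex 250 nM, free GDP 50 uM. Compound titrations pinned in, brief spin, 5 min room temperature incubation. Kinetic fluorescence read over 30 min, normalized to 6.5 mM cAMP.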
* marks the source's active call; other numbers are inactive results; u = inconclusive; x = not tested or not shown; [ ] = dose if it differs, or a comment. Calls come from the whole dose curve; as a rule, active = well fitted curve in the direction sought with a large enough effect; inconclusive = small, poorly fitted or top-dose-only effect, or another doubt; inactive = no such curve, though single readings can be large; an effect the other way counts as inactive or inconclusive. Potency is the fitted concentration of half-maximal effect.

SMILES	EPAC1 ag	12-LOX inh	EPAC1 antagonist	EPAC2 antagonist	USP1-UAF1 inh	EPAC2 ag
CCN1CCN(Cc2cc(=O)oc3cc(-c4ccccc4)c(O)cc23)CC1	x	32µM*	x	x	x	x
O=C(CSCC(=O)N(Cc1cccs1)C1CC1)c1ccccc1	x	4%	x	x	x	x
CCCCCCCCC=O	x	-7%[176 µM]	x	x	x	x
CCCSc1nc2c([nH]1)c(=O)n(C)c(=S)n2C	5%	u	7%	-4%	-7%	4%
COc1ccc(S(=O)(=O)Nc2cccnc2Nc2ccc(O)cc2)cc1	x	-17%[57.4 µM]	x	x	x	x
COCCCn1c(=S)[nH]c2sc3c(c2c1=O)CCCS3	8%	45µM*	0%	0%	3%	-4%
O=C(c1cc(-c2cccs2)nc2ccccc12)N1CCN(CCN2CCCC2)CC1	x	-52%	x	x	x	x
COc1ccc(N2C(=O)[C@@H]3[C@H](C2=O)[C@H]2c4ccccc4C=CN2[C@@H]3C(C)=O)cc1	3%	-26%	-8%	1%	16µM*	11%
CN(Cc1nc2ccsc2c(=O)[nH]1)C(=O)COc1cccc(F)c1	x	5µM*	x	x	x	x
COc1cc(C2C(C(=O)c3cc4ccccc4o3)=C(O)C(=O)N2c2cc(C)on2)cc(OC)c1OC (centres undefined)	-7%	10µM*	-2%	-1%	-23%	-14%
CC(C)(C)c1ccc(C(=O)NCCOc2ccccc2)cc1	-5%	0%	-18%	19%	-2%	0%
O=[N+]([O-])c1cc(S(=O)(=O)Nc2ccccc2)ccc1Nc1ccccc1	17%	-11%	-10%	-15%	u	16%
COc1ccc2c(c1)Cc1sc(NC(=O)c3cccc(C)c3)nc1-2	x	u	x	x	35µM*	x
CC1=C(C(=O)Nc2ccc(F)c(F)c2)C(c2ccccc2F)NC(=S)N1 (centres undefined)	x	-46%	x	x	x	x
O=[N+]([O-])c1cccc(C=NNc2ccccc2)c1	4%	45µM*	-20%	-4%	-17%	5%
CCOC(=O)C1C(=O)C=C(c2ccco2)CC1c1ccccc1 (centres undefined)	x	11µM*	x	x	x	x
CN(Cc1ccc2ccccc2c1)C(=O)Cc1n[nH]c(=O)c2ccccc12	x	5%	x	x	x	x
O=C1[C@@H]2[C@@H](CCN2C(=O)NC2CCCCC2)N(Cc2cccs2)C(=O)N1c1cccc(F)c1	x	-12%	x	x	x	x
C/C(CC(=O)Nc1ccc(Cl)c(Cl)c1)=N\NC(N)=S	0%	1µM*	-24%	3%	-17%	1%
CCNc1c(NS(=O)(=O)c2ccc(F)cc2F)c(=O)oc2ccccc12	x	-29%	x	x	x	x
COc1ccc2oc3c(ccc[n+]3C)c(=O)c2c1	-6%	13µM*	-3%	-12%	x	-3%
Cc1ccc(Cc2c(-c3ccc(C#N)cc3)nc3ccc(Br)cn23)cc1	-20%	20µM*	-3%	9%	-15%	-5%
CN(C)c1ccc(C(=O)C=Cc2ccc([N+](=O)[O-])cc2)cc1	2%	0%	2%	-6%	u	2%
CC(C)c1ccccc1OCCNC(=S)NC(=O)c1cccnc1	-3%	40µM*	-4%	u	-19%	13%
CCONC(=O)c1ccc(OC)cc1O	x	31%	x	x	x	x
SMILES	EPAC1 ag	12-LOX inh	EPAC1 antagonist	EPAC2 antagonist	USP1-UAF1 inh	EPAC2 ag
CCOc1ccccc1C1C(C#N)=C(N)SC(N)=C1C#N	16%	u	6%	5%	u	20%
CC(C)(C)c1ccc(OCCNC(=S)Nc2ccccc2)cc1	-1%	45µM*	u	u	-11%	7%
CC(Sc1nc(CN2CCOCC2)nc2ccccc12)C(=O)Nc1ccc(F)cc1F (centres undefined)	x	-26%	x	x	x	x
COc1ccccc1NC(=S)NC1CCC(CC2CCC(NC(=S)Nc3ccccc3OC)CC2)CC1 (centres undefined)	6%	32µM*	-3%	2%	-19%	3%
CCSc1nc2c([nH]1)c(=O)n(C)c(=S)n2C	6%	10µM*	7%	-5%	-11%	5%
CCNc1ccccc(C(=O)/C=C/c2ccc3c(c2)OCO3)c1=O	-8%	u	u	3%	-25%	-54%[15.6 µM]
CN(C)/C=C/C(=O)c1ccc(Br)cc1	5%	7.9µM*	-5%	-13%	-11%	10%
Cn1c(=O)c(Nc2ccc(Cl)cc2)c2c3c(cccc31)C(=O)c1ccccc1-2	u	u	11%	63%	10µM*	112µM*
Cn1cccc1/C=C1\SC(=S)N(NC(=O)c2ccccc2O)C1=O	-5%	-15%	u	6%	-21%	4%
CC1=C(C(=O)Nc2ccccc2)C(c2ccc(C)cc2)n2ncc(C(=O)Nc3ccccc3)c2N1 (centres undefined)	x	-4%	x	x	x	x
c1ccc2c(-c3csc(NC4CC4)n3)c[nH]c2c1	x	-50%	x	x	x	x
COc1ccc(N=C2S[C@H]3[C@H]([C@@H](O)[C@H](O)C[C@@H]3C(N)=O)N2Cc2ccc(F)cc2)cc1	x	52%	x	x	x	x
COc1ccc(C2=NOC3(CCN([S+](=O)([O-])c4cccc(OC)c4)C3)C2)cc1 (centres undefined)	x	27%	x	x	x	x
Cc1ccc(C2=C(O)C(=O)C(c3ccc(C)cc3)=C(O)C2=O)cc1	2%	1.1µM*	-11%	-5%	-9%	-16%
CC(NC(=O)c1cc(-c2ccncc2)nc2ccccc12)c1cccs1 (centres undefined)	x	-13%	x	x	x	x
COc1ccc2c3c([nH]c2c1)[C@@H](CO)N(Cc1ccccc1)CC31CN(C(=O)Cc2ccccc2)C1	x	5µM*	x	x	x	x
O=S(=O)(NC[C@H]1Cn2c(-c3ccc(F)cc3)cnc2CO1)c1ccc(Cl)cc1	x	50µM*	x	x	x	x
CC(C)(C)CC(=O)OCc1cc(=O)oc2cc(O)ccc12	x	-20%	x	x	x	x
CC/C(=N/Nc1cccc(C)c1)c1cnnc(SC)n1	-6%	7.9µM*	u	10%	u	11%
Cc1cccc(CS(=O)Cc2cccc(C(F)(F)F)c2)c1 (centres undefined)	x	31%	x	x	x	x
C/C(=N\NC(=O)c1ccn(C)n1)c1ccc(NC(=O)c2cccc(F)c2)cc1	3%	4.5µM*	-4%	-1%	-20%	4%
Cc1ccc(C(=O)c2sc(Nc3cc(C)cc(C)c3)nc2N)cc1	x	-15%	x	x	x	x
COc1ccc(C(=O)NNC(=O)C(=O)/C=C(\O)c2ccc(C)cc2)cc1	-1%	35µM*	-24%	3%	-24%	3%
Cc1nnc(CN2CCC(NC(=O)c3cnn(C)c3)CC2)o1	x	1%	x	x	x	x
Cc1cc2c(cc1C)-c1ccccc1C2=O	x	32%	x	x	x	x
CC(=O)NC1(C)CCN(Cc2cccc(-c3cccc(Cl)c3)c2)C1 (centres undefined)	x	40µM*	x	x	x	x
Cc1nc(CN2CCN(C(=O)NCC(C)(C)N(C)C)CC2)cs1	x	21%	x	x	x	x
